This is an account of results in PubChem BioAssay (NCI).

Structures are written as SMILES. Several values for one entry are separate records, joined by “and”; a condition that tells them apart may be missing. Equal values may be shown once. Compounds without any hit were thinned out: in the full panel of roughly 79,000, 15% have a hit. Some compounds were tested as several samples or in several runs, with calls that do not always agree. Activity calls are given as the source filed them. Cut-off read from the data, not from the text of the source: active = growth inhibition above about 70%; inactive = the rest.

Experiment [1] in a line: NCI Yeast Anticancer Drug Screen. Data for the rad50 strain (AID 155).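 Note: 0% = growth of vehicle-only cultures of the same strain.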 The conditions noted are these: S. cerevisiae rad50 strain growth inhibition; at 50.0 µM; stronger effect = higher value. The method in brief:
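A DNA repair-deficient yeast mutant serves as the test organism; compound-induced growth inhibition is calculated against vehicle-treated cells.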

Experiment [2] is described as follows: NCI Yeast Anticancer Drug Screen. Data for the mec2-1 strain (AID 157). The conditions noted are these: S. cerevisiae mec2-1 strain, at 50.0 µM, stronger effect = higher value. The method in brief: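 mec2-1 yeast strain, carrying an alteration in DNA damage repair or cell cycle control, was exposed to compounds; growth inhibition was measured relative to vehicle-treated controls.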

A short description of experiment [3]: NCI Yeast Anticancer Drug Screen. Data for the sgs1 mgt1 strain (AID 161).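 Note: 0% = growth of cultures given vehicle only.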 The conditions noted are these: S. cerevisiae sgs1 mgt1 strain, at 50.0 µM, stronger effect = higher value. In short, it runs like this:
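Percent growth inhibition was derived by comparing compound-exposed mutant yeast with vehicle-exposed cultures. The strain carries alterations in DNA damage repair.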

Experiment [4] can be described thus: NCI Yeast Anticancer Drug Screen. Data for the cln2 rad14 strain (AID 165).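 Note: 0% = growth equal to vehicle treated cultures.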 The following applies: S. cerevisiae cln2 rad14 strain, at 50.0 µM, stronger effect = higher value. The method in brief: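 Yeast carrying cln2 and rad14 alterations (cell cycle control and DNA damage repair) were exposed to compounds. Growth inhibition was measured against vehicle-treated controls.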

A short description of experiment [5]: NCI Yeast Anticancer Drug Screen. Data for the bub3 strain (AID 167). The conditions noted are these: S. cerevisiae bub3 mutant strain, at 50.0 µM, stronger effect = higher value. In short, it runs like this: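 Inhibition values come from growth of compound-treated mutant yeast normalised to vehicle-treated controls.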
Experiment [6] can be described thus: NCI Yeast Anticancer Drug Screen. Data for the mlh1 rad18 strain (AID 175). The following applies: S. cerevisiae mlh1 rad18 strain growth inhibition; at 50.0 µM; stronger effect = higher value. The method in brief: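 Growth inhibition of the yeast strain was measured after compound exposure and expressed relative to vehicle-treated controls. The strain carries defined defects in DNA damage repair.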

As to `COC(=O)c1ccccc1NC(=O)C(=O)CC(=O)CC(c1ccccc1)c1c(O)c2ccccc2oc1=O` (centres undefined), the growth inhibition is -15.7% (inactive) in experiment [1]; -3.5% (inactive) in experiment [2]; 15.9% (inactive) in experiment [3]; 11.3% (inactive) in experiment [4]; 24.9% (inactive) in experiment [5]; 21.2% (inactive) in experiment [6].
With `O=C([CH-]C(=O)C(F)(F)F)c1ccco1.O=C([CH-]C(=O)C(F)(F)F)c1ccco1.O=C([CH-]C(=O)C(F)(F)F)c1ccco1.[Ru+3]`, the growth inhibition was 8.2% (inactive) in experiment [1]; -11% (inactive) in experiment [2]; -19.6% (inactive) in experiment [3]; -11.6% (inactive) in experiment [4]; 1.95% (inactive) in experiment [5]; 11.7% (inactive) in experiment [6].
Take `C=CCC1(/C(=C\CC)CCC)C(=O)NC(=O)NC1=O`: the growth inhibition in experiment [1] is 15.1% (inactive); in experiment [2] it was -0.3% (inactive); in experiment [3], 1.75% (inactive); in experiment [4], -32% (inactive); in experiment [5] it was -0.2% (inactive); in experiment [6], 12.3% (inactive).
With `Cc1cccc(C)c1N`, the growth inhibition in experiment [1] is 10.3% (inactive); in experiment [2] it was 2.4% (inactive); in experiment [3] it was -9.65% (inactive); in experiment [4] it was -36.5% (inactive); in experiment [5] it was 1.7% (inactive); in experiment [6], 16.8% (inactive).
On to `O=[N+]([O-])c1ccc2c(c1)Oc1cccnc1[Se]2`, for which the growth inhibition is 16.1% (inactive) in experiment [1]; 8.6% (inactive) in experiment [2]; 20.9% (inactive) in experiment [3]; 8.25% (inactive) in experiment [4]; -11.5% (inactive) in experiment [5]; 38.8% (inactive) in experiment [6].
In the case of `CNC(=O)Oc1cc(OC)ccc1C(=O)c1ccccc1`, the growth inhibition in experiment [1] is 2.45% (inactive); in experiment [2], 6.85% (inactive); in experiment [3] it was 32.6% (inactive); in experiment [4] it was -21.6% (inactive); in experiment [5], 5.35% (inactive); in experiment [6], 47% (inactive).
On to `O=P(O)(O)c1ccccc1.[Zn+2]`, for which the growth inhibition in experiment [1] is 13.9% (inactive); in experiment [2], 16.4% (inactive); in experiment [3] it was -0.45% (inactive); in experiment [4], -14% (inactive); in experiment [5] it was 18.1% (inactive); in experiment [6] it was 24.2% (inactive).
For the compound `CN(C)CCC(C)(C#N)c1ccccc1` (centres undefined), the growth inhibition in experiment [1] was 8.9% (inactive); in experiment [2], 5.7% (inactive); in experiment [3] it was -4.8% (inactive); in experiment [4] it was -7.05% (inactive); in experiment [5], 13.9% (inactive); in experiment [6] it was 21.1% (inactive).
On to `O=c1[nH]c(O)c(N=Nc2ccc([N+](=O)[O-])cc2[N+](=O)[O-])c(=O)[nH]1`, for which the growth inhibition in experiment [1] is 14.7% (inactive); in experiment [2], 15.4% (inactive); in experiment [3], 22.2% (inactive); in experiment [4] it was 14.7% (inactive); in experiment [5], -11.7% (inactive); in experiment [6], 7.35% (inactive).
On to `O=C1NC(=O)C(CC(C(=O)C(=O)Nc2ccccc2Cl)C(=O)c2ccc3ccccc3c2)C(=O)N1` (centres undefined), for which the growth inhibition is -27.7% (inactive) in experiment [1]; 7.8% (inactive) in experiment [2]; -6.3% (inactive) in experiment [3]; -32.8% (inactive) in experiment [4]; 2.4% (inactive) in experiment [5]; -3.45% (inactive) in experiment [6].
In the case of `COC(=O)Cc1ccccc1`, the growth inhibition in experiment [1] was -4.4% (inactive); in experiment [2] it was 15.1% (inactive); in experiment [3], -31.8% (inactive); in experiment [4], 5.9% (inactive); in experiment [5], -50.5% (inactive); in experiment [6] it was -19.5% (inactive).
On to `[CH3][Sn]1([CH3])[O]C(=O)c2ccccc2C(=O)[O]1`, for which the growth inhibition in experiment [1] is 6.8% (inactive); in experiment [2], 15.7% (inactive); in experiment [3], 23.6% (inactive); in experiment [4], -13.4% (inactive); in experiment [5], -13.4% (inactive); in experiment [6], -13.8% (inactive).
In the case of `COc1ccc2c3c1OC1C(C)(O)C(O)CC4C(C2)N(C)CCC341` (centres undefined), the growth inhibition in experiment [1] was -3.55% (inactive); in experiment [2], -4.95% (inactive); in experiment [3], -16.2% (inactive); in experiment [4] it was 9.3% (inactive); in experiment [5], 4.4% (inactive); in experiment [6], 14.1% (inactive).
For `O=C(Oc1ccc(S(=O)(=O)F)cc1Cl)c1ccccc1Cl`, the growth inhibition was 99.4% (active) in experiment [1]; 99.6% (active) in experiment [2]; 99.5% (active) in experiment [3]; 99.3% (active) in experiment [4]; 99.4% (active) in experiment [5]; 99.4% (active) in experiment [6].
As for `CC(C)CCC[C@@H](C)[C@H]1CC[C@H]2[C@@H]3CC=C4C[C@@H](OC(=O)Cl)CC[C@]4(C)[C@H]3CC[C@]12C`, the growth inhibition in experiment [1] was -24.1% (inactive); in experiment [2], -24.9% (inactive); in experiment [3], -14.7% (inactive); in experiment [4], 1.7% (inactive); in experiment [5], -2.7% (inactive); in experiment [6] it was -13.4% (inactive).
Take `CN1CCC(OC(=O)Oc2ccccc2)(c2ccccc2)CC1`: the growth inhibition was 1.6% (inactive) in experiment [1]; 9.6% (inactive) in experiment [2]; 3.95% (inactive) in experiment [3]; 33.7% (inactive) in experiment [4]; 48.5% (inactive) in experiment [5]; -6.65% (inactive) in experiment [6].
For the compound `OC/C=C\c1ccc2c(c1)OCO2`, the growth inhibition in experiment [1] is -19.2% (inactive); in experiment [2], 14.2% (inactive); in experiment [3], 17.2% (inactive); in experiment [4], -9% (inactive); in experiment [5], -58.5% (inactive); in experiment [6] it was -32.5% (inactive).
For `CC12CC[C]([Hg][I])(CC1)C2(C)C`, the growth inhibition in experiment [1] is 96.5% (active); in experiment [2] it was 98.6% (active); in experiment [3] it was 99.8% (active); in experiment [4] it was 4.3% (inactive); in experiment [5], 74.9% (active); in experiment [6] it was 84.8% (active).
Consider `CC[C@@]1(O)C(=O)OCc2c1cc1n(c2=O)Cc2c-1nc1ccccc1c2C=Nc1ccc(N[C@@H]2c3cc4c(cc3[C@@H](c3cc(OC)c(O)c(OC)c3)[C@H]3C(=O)OC[C@@H]32)OCO4)cc1`, for which the growth inhibition was 49.7% (inactive) and 82.5% (active) in experiment [1]; 71.6% (active) and 76.7% (active) in experiment [2]; 69.9% (inactive) and 80.4% (active) in experiment [3]; 54% (inactive) and 77.9% (active) in experiment [4]; 50.3% (inactive) and 83.3% (active) in experiment [5]; 46% (inactive) and 81.2% (active) in experiment [6].
